D2 antag = antagonists of human D2 dopamine receptor; HEK293 TREx D2 cells, calcium flux, dopamine EC80; inhibition, % at 10 µM; hit rate 2% among 340,000; AID 485344; in the data active means inhibition above about 30%; inactive means below that, where a call was filed; further: 0% is about no effect
Target sequence (P14416 whole entry, looked up): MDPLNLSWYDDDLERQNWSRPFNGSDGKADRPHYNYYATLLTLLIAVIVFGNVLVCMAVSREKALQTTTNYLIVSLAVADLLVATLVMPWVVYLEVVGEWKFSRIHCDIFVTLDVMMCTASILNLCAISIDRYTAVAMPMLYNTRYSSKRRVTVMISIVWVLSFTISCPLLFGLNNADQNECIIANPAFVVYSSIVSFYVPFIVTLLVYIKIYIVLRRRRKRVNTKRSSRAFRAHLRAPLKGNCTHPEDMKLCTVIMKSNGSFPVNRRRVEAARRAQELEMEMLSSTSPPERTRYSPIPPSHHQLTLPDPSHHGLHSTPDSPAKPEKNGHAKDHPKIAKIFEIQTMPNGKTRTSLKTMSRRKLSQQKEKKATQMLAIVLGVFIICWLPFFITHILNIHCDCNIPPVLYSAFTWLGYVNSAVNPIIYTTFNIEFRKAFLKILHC
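Calcium mobilization kinetics were recorded at 1 s intervals in tetracycline-induced HEK293 T-REx D2 cells, first for 180 s after compound addition and then 180 s after EC80 dopamine.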
D2 ag-1 = agonists of human D2 dopamine receptor (beta-arrestin); P14416; DiscoveRx PathHunter D2 beta-arrestin, luminescence, 90 min; 100% = 57 uM dopamine signal; activation, % (concentration not given with the values); hit rate 0.084% among 360,000; in the data active means activation above about 40%; inconclusive means between about 15% and that limit
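DiscoveRx PathHunter D2 beta-arrestin cells (2,100/well) attached overnight, then compound-stimulated 90 min at 37 C in HBSS/10 mM HEPES/0.1% Tween-20 buffer; beta-galactosidase complementation read by luminescence after 1 h at ambient temperature. Dopamine 57 uM final (EC100) as control.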
D2 ag-2 = agonists of human D2 dopamine receptor; P14416; HEK293 T-REx D2 cells, calcium flux agonist mode; activation, % at 2 µM; hit rate 0.53% among 340,000; AID 485358;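 active means activation over 3 SD above normal in the single-dose calcium agonist read, cut at about 30% in these data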; further: 0% is about no effect
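Tetracycline-induced HEK293 Trex cells with D2 receptor force-coupled to calcium signaling, plated overnight at 30 C and loaded with no-wash calcium dye. Calcium flux read kinetically for 180 s after compound addition; responses flag agonists.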
D2 PAM-1 = D2 dopamine receptor (human) potentiation; HEK293 T-REx D2, calcium flux, EC20 dopamine potentiation; potentiation, % at 10 µM; hit rate 0.34% among 340,000; AID 485347;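 active means potentiation over 3 SD above the plate norm, cut at about 30% in these data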; further: 0% is about no effect
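Calcium flux readout, no-wash dye, 1 read/s. Inducible HEK293 Trex D2 line, overnight 30 C. Compound alone 180 s (agonist flags), then EC20 dopamine, another 180 s to score potentiation.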
D2 PAM-2 = positive allosteric modulators of human D2 dopamine receptor; P14416; DiscoveRx D2 beta-arrestin cells, luminescence, 90 min; 100% = 57 uM dopamine signal; potentiation, % (test concentration not listed); hit rate 0.23% among 360,000; in the data active means potentiation above about 50%; inconclusive means mostly about 30% to 49%
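D2 cells co-treated with compound plus 50 nM dopamine (EC20) for 90 min at 37 deg C to detect potentiation. Beta-arrestin recruitment was read as enzyme-fragment luminescence after 1 h at ambient temperature. Full response was set by 57 uM dopamine.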
D3 ag = activates human D3 dopamine receptor beta-arrestin recruitment; DiscoveRx D3 beta-arrestin cells, luminescence, 90 min; AID 720506; hit rate 4% among 2,300; shares compounds with D2 ag-2; Potency, µM (highest dose often 76.9 µM), for inactives: at the highest dose activation, usual class: activators;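 further: potency means the concentration at half of the fitted maximal effect; 100% = dopamine control response; nearly all actives have a fitted effect of over 70% in size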
D2 ag-3 = activates human D2 dopamine receptor in D3 counterscreen. shares compounds with D2 ag-2. DiscoveRx PathHunter D2 beta-arrestin, luminescence, 90 min; response scale: percent relative to full dopamine signal. Potency, µM (highest dose often 76.9 µM), for inactives: top-dose activation, hits mostly activators. hit rate 5.9% among 2,300; further: potency means the concentration at half of the fitted maximal effect; % of control where 0% means no effect; nearly all actives have a fitted effect of over 70% in size
Active calls of the source: *; ? = inconclusive; . = no result shown. Compounds with a hit are over-represented: about 2.4% of the library has one in this group of screens. Unless noted, the call rests on the fitted dose curve; in most records, active means well fitted activation curve with a large enough effect; inconclusive means small, poorly fitted or top-dose-only effect; inactive means flat fitted curve, though single readings scatter.

SMILES	D2 antag	D2 ag-1	D2 ag-2	D2 PAM-1	D2 PAM-2	D3 ag	D2 ag-3
CCOC(=O)N1CCN(Cc2ccc3ccccc3c2)CC1	21.3	2.2	34.1*	-5.8	-32.2	-3.3%	26.2%
Cc1nn(C)c(C)c1S(=O)(=O)N(CC(=O)NCCc1ccc(Cl)cc1)c1ccc(C(C)C)cc1	.	.	-0.3	0.4	.	.	.
CCN(CC(=O)Nc1ccc(NC(C)=O)cc1)C(=O)c1ccccc1SCC(=O)N1CCCC1	.	2.4	.	.	3.6	-4.4%	-2.9%
CC(CCN1CCN(c2ccccc2)CC1)c1ccccc1 (stereo not drawn)	72.6*	6.0	30.7*	-26.5	-24.5	-3.6%	12.9%
CC(C)(C)C(=O)NC(=S)NNC(=O)c1sc2ccccc2c1Cl	56.6*	-10.6	146.0*	9.3	-9.0	-26.0%	-12.0%
O=C(Nc1ccc(F)c(F)c1)c1ccc(-n2cncn2)c([N+](=O)[O-])c1	-26.8	13.6	0.4	-6.9	2.5	.	.
CC(OC(=O)c1cc[n+]([O-])cc1)C(=O)Nc1ccc(C(N)=O)cc1 (stereo not drawn)	27.6	2.5	1.2	-5.5	-13.1	-1.4%	-3.9%
Cc1cnc(CN2CCCC(C(=O)c3ccc4c5c(cccc35)CC4)C2)[nH]1 (stereo not drawn)	7.5	-3.5	-1.3	-32.1	-16.3	.	.
Cc1cc(C)cc(NC(=O)COC(=O)c2ccc(CN3CCCC3=O)cc2)c1	2.7	0.0	-0.1	-0.1	-2.8	.	.
Clc1ccc(CN2CCN(c3ncccn3)CC2)c(Cl)c1	89.8*	78.8*	75.8*	-23.9	59.4*	?	28.2µM*
CCN(C(=O)Cn1nc(Cc2cccnc2)c2ccccc2c1=O)c1cc(C)ccc1C	.	.	0.1	5.3	.	.	.
CCN(C(=O)CSc1nnc(-c2ccc(C)cc2)n1N)c1c(N)n(Cc2ccccc2)c(=O)[nH]c1=O	-7.2	6.5	-0.7	-1.0	-21.8	-4.9%	-6.0%
CC(C)CC(=O)n1sc(NC(=O)c2ccccc2)nc1=O	-1.7	-3.0	-0.5	-3.5	-21.1	.	.
CC(=O)Nc1ccc(NC(=O)C2CCN(S(=O)(=O)c3cccc4nonc34)CC2)cc1	10.5	1.8	0.3	21.4	-1.0	.	.
CCOC(=O)c1c(S(=O)(=O)N2CCCC(C(=O)Nc3cccc(C#N)c3)C2)c(C)n(C)c1C (stereo not drawn)	.	.	22.7	-2.5	.	.	.
COc1ccccc1N1CCN(CC(=O)Nc2ccc(CN3CCCCC3)cc2)CC1	39.1*	11.8	31.2*	-23.9	-8.8	-7.3%	12.7%
COc1ccc2ccccc2c1CN1CCN(C(=O)c2ccccc2)CC1	-15.6	-1.5	2.3	-14.5	-12.3	.	.
COc1ccccc1Nc1nc(N)nc(CN2CCN(c3ccccc3)CC2)n1	43.6*	6.5	52.3*	-23.3	-5.8	-4.2%	8.7%
O=C(CCN1CCN(c2ccccc2)CC1)Nc1nccs1	92.6*	14.2	70.5*	-30.5	-27.8	25.0%	15.5%
COc1cc2[nH]c(=O)n(CCC(=O)NCCCN3CCN(c4ccccc4F)CC3)c(=O)c2cc1OC	95.8*	6.5	50.8*	-34.1	-17.2	?	19.1%
CCc1nnc(NC(=O)c2ccc(-c3ccc(C(C)=O)cc3)o2)s1	10.8	0.4	-1.7	-13.9	-1.5	-6.6%	-0.8%
OCCNCc1c(OCc2ccc(Cl)cc2)ccc2ccccc12	1.4	-6.7	-0.9	-4.3	-25.5	.	.
O=C(CCCn1c(=O)c2ccccc2n(Cc2cccc(F)c2)c1=O)NCc1ccccc1Cl	.	.	.	4.1	.	.	.
Cc1c(N=c2scc(-c3ccccc3)n2C)c(=O)n(-c2ccccc2)n1C	75.5*	?	66.1*	-15.9	-5.5	-1.3%	?
COc1ccc(NC(=O)CCN2CCN(c3ccccc3F)CC2)c(OC)c1	85.7*	49.2*	89.9*	-27.9	12.9	?	?
CC1CCC(NC(=O)C2(C)Cc3ccccc3C(=O)N2Cc2ccccc2Cl)CC1 (stereo not drawn)	.	.	0.3	-2.4	.	.	.
CCCN1CCN(CCCNC(=O)c2ccc3c(=O)n(CCc4ccccc4)c(=O)[nH]c3c2)CC1	30.5*	9.4	68.0*	-23.1	5.9	-3.2%	16.7%
COc1ccc(N2CCN(CCCNC(=O)CCC(=O)N3CCOc4ccc(Cl)cc43)CC2)cc1	-4.4	-6.1	-0.2	-27.1	-38.8	.	.
